Measured values from PubChem BioAssay AID485297 (National Center for Advancing Translational Sciences (NCATS), 2010).
The whole screen tested about 320,000 compounds, of which about 9,100 (2.8%) were called active. Another 3% or so got no clear call; they are omitted. The full list was thinned out, with actives kept by preference. A number with no mark means an inactive call. Calls come from the whole dose curve; as a rule, active = well fitted activation curve with a large enough effect; inconclusive = small, poorly fitted or top-dose-only effect; inactive = no such curve, though single readings can be large or run the other way.

Assay: qHTS Assay for Rab9 Promoter Activators; note: nearly all actives have a fitted effect of over 60% in size; for activation, negative = inhibition: % of control where 0% means no effect
Conditions: Huh7 Rab9 promoter-luciferase reporter, luminescence, 24 h; series mostly up to 9.22 µM; activation, negative = inhibition: at the top concentration
Summary of the method: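 Luminescence from Amplite-detected luciferase (10 minutes, ambient) reports Rab9 promoter activation. Before that, stable Rab9-luciferase Huh7 cells (1500/well, reduced-serum OP-MEM I plus 10% FBS) were exposed to compound for 24 hours at 37C.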
Potency is the fitted concentration of half-maximal effect.

Row | Compound | activation, negative = inhibition | Potency
1 | COC(=O)[C@]1(C)CCC[C@@]2(C)C3CC[C@]4(OC(C)=O)C[C@@]3(CCC21)CC4=NO (some centres undefined) | 0.822% | 
2 | CC1CCCN(S(=O)(=O)c2ccc(C(=O)Nc3nnc(-c4ccncc4)o3)cc2)C1 (centres undefined) |  | 1410 nM (active)
3 | O=C(c1ccc(F)cc1)N1CCCC(c2nc(-c3cccs3)no2)C1 (centres undefined) | 1.08% | 
4 | Cc1ccc(C(=O)NNC2=Nc3cc([N+](=O)[O-])ccc3OC2)cc1 | 1.55% | 
5 | CCOC(=O)[C@H]1[C@H]2COc3ccc(C)cc3[C@@H]2N2C(=O)CN(Cc3ccc(F)cc3)C(=O)[C@@]12C | 2.24% | 
6 | CCOC(=O)Cc1csc(SCC(=O)Nc2ccc(C)cc2F)n1 | -0.949% | 
7 | O=C(N/N=C/c1c(Cl)[nH]c2ccccc12)c1sc2ccccc2c1Cl | -0.784% | 
8 | O=C(COC(=O)c1ncc(Cl)c(Cl)c1Cl)NCc1ccccc1 | -2.67% | 
9 | CCN(CC)S(=O)(=O)c1ccc(OC)c(NC(=O)CCc2c(C)noc2C)c1 | -12.1% | 
10 | Cn1ccc(NC(=O)Nc2ccc(Cl)cc2)n1 | 25.5% | 
11 | Cc1ccc(C(=O)NCC(c2cccs2)N(C)C)cc1S(=O)(=O)N1CCOCC1 (centres undefined) | -1.2% | 
12 | CCN1/C(=C/c2ccc3ccc(C)cc3[n+]2CC)Sc2ccccc21 | -22.4% | 
13 | CCOc1ncccc1C(=O)OCC(=O)c1c[nH]c2ccccc12 | 16.6% | 
14 | O=C(Nc1cc(C(F)(F)F)ccc1Cl)C(=O)N1CCCCC1 | -2.62% | 
15 | COc1ccc2c(Cl)c(C(=O)NCc3ccco3)sc2c1 |  | 3160 nM (active)
16 | COc1ccc(S(=O)(=O)N2CCC(C(=O)OCC(=O)c3ccccc3)CC2)cc1[N+](=O)[O-] | -4.69% | 
17 | Cc1cccc(C)c1NC(=O)CN(C)C(=O)CCC(=O)c1ccccc1 | 1.5% | 
18 | CC(C)c1ccc(Nc2nnc(SCC(=O)c3nnc(-c4ccccc4)o3)s2)cc1 |  | 4470 nM (active)
19 | O=C(O)c1cccc(S(=O)(=O)N2CC=C(c3ccccc3)CC2)c1 | 0.495% | 
20 | Cc1ccc(-c2noc(CSc3nnc(-c4cccs4)n3C)n2)cc1 | 5.25% | 
21 | CCN1C(=O)C(=O)N(CC(=O)Nc2cc(C)ccc2C)C1=O | -3.55% | 
22 | CCc1ccc(C(=O)N2CCN(S(=O)(=O)c3sc(C(=O)O)c(C)c3C(=O)O)CC2)cc1 | 0.966% | 
23 | NS(=O)(=O)c1ccc(CCNC(=O)COC(=O)COc2cccc(C(F)(F)F)c2)cc1 | 0.927% | 
24 | CCc1ccc(-c2nn(-c3ccccc3C)cc2C(=O)N2CCN(C3CCS(=O)(=O)C3)CC2)cc1 (centres undefined) | 0.12% | 
25 | CCc1ccc(NC(=O)N2CCN(c3ccccc3)CC2)cc1 | 14.7% | 
26 | O=C(c1cnn(-c2ccc(Cl)cc2)c1)c1ccccc1O |  | 3550 nM (active)
27 | Cc1nn(Cc2ccccc2)c(C)c1CNC(=O)c1ccc(F)c(S(=O)(=O)N2CCOCC2)c1 | -2.2% | 

Row | Compound | activation, negative = inhibition | Potency
28 | COc1ccc(NC(=O)c2ccc(OC)cc2)cc1 |  | 1410 nM (active)
29 | O=C(Nc1cc(C(F)(F)F)ccc1Cl)c1cc2nc3c(c(C(F)(F)F)n2n1)CCCC3 |  | 1780 nM (active)
30 | COc1ccc(CNc2nccs2)cc1 | 22.9% | 
31 | O=S(=O)(NCc1ccc2c(c1)OCO2)c1cccc2nsnc12 | 1.17% | 
32 | CN1CCN(S(=O)(=O)c2ccc(NC(=S)NC(=O)C3CC3)cc2)CC1 | 2.23% | 
33 | CC(=O)c1ccc(N2CCN(C(=O)CCc3ccccc3)CC2)cc1 | 4.67% | 
34 | CCCN(CCC)c1ccc(C(O)c2nnc(-c3ccccc3)o2)cc1 (centres undefined) | 25.4% | 
35 | CCCCCN(C(=O)CCC(=O)OCC(=O)NCc1ccc(OC)cc1)c1c(N)n(CCCC)c(=O)[nH]c1=O | -0.822% | 
36 | COc1cc(C#Cc2ccc3cc(CCCO)oc(=O)c3c2)cc(OC)c1 | -2.52% | 
37 | CCc1noc(C)c1C(=O)N1CCN(S(=O)(=O)c2cccc(C(F)(F)F)c2)CC1 | 13.5% | 
38 | CCN(C(=O)COC(=O)c1c(C)nn(-c2ccccc2)c1Cl)c1c(N)n(Cc2ccccc2)c(=O)[nH]c1=O | -1.95% | 
39 | O=C(CN(CC1CCCO1)C(=O)CNS(=O)(=O)c1ccc(F)cc1)NCc1ccco1 (centres undefined) | -15.8% | 
40 | O=C(NCC1CCC(C(=O)O)CC1)OCc1ccccc1 (centres undefined) | -5.42% | 
41 | O=C(NNC(=O)C1CCC1)c1ccccc1 | 0.349% | 
42 | Cc1ccc(NC(=O)COC(=O)C2C3CC4OC(=O)C2C4C3)cc1Cl (centres undefined) | 3.77% | 
43 | O=C(Nc1cc(-c2nc3ncccc3o2)ccc1Cl)c1ccco1 | 13.9% | 
44 | Cc1cc(C(=O)CSc2nc(N)cc(=O)[nH]2)c(C)n1Cc1ccco1 | -17.4% | 
45 | Cc1ccc(OCC(=O)Nc2nnc(-c3ccco3)s2)cc1 | 0.409% | 
46 | Cc1cnc(C(=O)OCC(=O)N2CCc3ccccc32)cn1 | 5.77% | 
47 | COc1cc(C(C)=O)ccc1OC(C)C(=O)Nc1ccc(S(=O)(=O)N2CCCC2)cc1 (centres undefined) | -8.76% | 
48 | CC(C)Sc1ncnc2c1cnn2-c1ccccc1 |  | 1000 nM (active)
49 | COc1ccc(N(CC(=O)NCCSCc2cccc(Cl)c2)S(C)(=O)=O)cc1 | -0.778% | 
50 | Cc1cc(O)c(NC(=O)c2ccc(C)c([N+](=O)[O-])c2)cc1C |  | 2820 nM (active)
51 | FC(F)(F)c1cnc(Oc2ccccc2-c2nnc(-c3ccc(Cl)cc3)o2)c(Cl)c1 | -2.35% | 
52 | Cc1ccc(NC(=O)c2csc3c2CCCC3)cc1 |  | 1410 nM (active)
53 | COc1ccc(/C(C)=N/Nc2cc(C(F)(F)F)ccc2Cl)c(OC)c1 | -5.83% | 
54 | COc1cccc(/C=C/C(=O)Nc2ccc3c(c2)OCCO3)c1 |  | 1260 nM (active)
